Here are results for nine compounds from PubChem BioAssay (NCI).

Each structure is given as a SMILES string. This is part of a sample that, as a whole, favours compounds with a hit. Of some 83,000 tested, about 20% had one in any assay.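 48-hour exposure, single concentration, 96-well plates; percent growth endpoint where 0 means no net growth. Active: below 10.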 Unmarked numbers belong to inactive results. Active and inactive are the calls of the source.

Test systems include NCI-H23 lung; NCI-H226 lung; NCI-H322M lung; HOP-62 NSCLC; NCI-H460 lung; NCI-H522 lung; A549/ATCC NSCLC; 786-0 renal; COLO 205 colon; DU-145 prostate; K-562 leukemia; MALME-3M melanoma; MDA-MB-231 breast; RXF 393 renal; SF-268 CNS; SF-295 CNS; SF-539 CNS; UACC-257 melanoma; M14 melanoma.
Holding throughout (assay): NCI-60 one-dose screen, 48 h (100 = growth as untreated, 0 = no growth, -100 = all killed)
Details in all cases: 10 µM unless noted

With `CCN1CCN(Cc2ccc(NC(=O)Nc3ccc(-n4ccc5c(NC(=O)c6ccccc6)nccc54)cc3)cc2C(F)(F)F)CC1`, the growth was -51.5% (active) with NCI-H23 lung; 71.1% with NCI-H226 lung; 80.8% with NCI-H322M lung; -78.4% (active) in the test with HOP-62 NSCLC; -44.3% (active) with NCI-H460 lung; -87.2% (active) in the test with NCI-H522 lung. Further, the growth is -62.8% (active) in the test with A549/ATCC NSCLC; -84.6% (active) with 786-0 renal; -87.5% (active) in the test with COLO 205 colon; -58.6% (active) in the test on DU-145 prostate; -39.2% (active) in the test with K-562 leukemia; -48% (active) in the test with MALME-3M melanoma. The growth in the test with MDA-MB-231 breast is -39.3% (active); with RXF 393 renal it was -86.8% (active); in the test on SF-268 CNS, 41.7%; in the test on SF-295 CNS, -18.9% (active); with SF-539 CNS it was -48.4% (active); in the test on UACC-257 melanoma it was -69.6% (active).

Take `Oc1ccc(-c2nc3ccccc3s2)cc1CN(Cc1ccccn1)Cc1ccccn1`: the growth in the test on NCI-H23 lung was 17.5%; in the test on NCI-H226 lung, 5.38% (active); in the test with NCI-H322M lung, 9.63% (active); with HOP-62 NSCLC, 10.9%; with NCI-H460 lung, 2.66% (active); with NCI-H522 lung, -7.33% (active). Besides, the growth is 2.38% (active) with A549/ATCC NSCLC; -3.75% (active) in the test on 786-0 renal; 16% in the test with COLO 205 colon; 24.2% in the test with DU-145 prostate; 11.8% in the test on K-562 leukemia; 8.24% (active) with MALME-3M melanoma. The growth with MDA-MB-231 breast is 25.3%; with RXF 393 renal, 40.5%; with SF-268 CNS, 17.7%; in the test with SF-295 CNS it was 13.5%; in the test on SF-539 CNS, 3.91% (active); with UACC-257 melanoma, -0.146% (active). Moreover, the growth in the test with M14 melanoma was -29.7% (active).

As to `CCCCCCCCCCCCC1CCC(=O)O1` (stereo not drawn), the growth was 101% in the test on NCI-H23 lung; 100% in the test with NCI-H226 lung; 74.6% in the test on NCI-H322M lung; 91.8% in the test with HOP-62 NSCLC; 107% in the test with NCI-H460 lung; 86.9% in the test on NCI-H522 lung. Moreover, the growth with A549/ATCC NSCLC is 87.4%; in the test with 786-0 renal, 85.9%; in the test on COLO 205 colon, 97.9%; with DU-145 prostate, 104%; in the test with K-562 leukemia, 97.1%; in the test with MALME-3M melanoma, 98.2%. Besides, the growth in the test with MDA-MB-231 breast is 103%; with RXF 393 renal, 123%; with SF-268 CNS, 97.1%; with SF-295 CNS, 105%; in the test with SF-539 CNS it was 89.8%; with UACC-257 melanoma, 107%.

Consider `COc1nccc2c(Sc3ccccc3)nc(N)nc12`, for which the growth in the test with NCI-H23 lung was 98.8%; in the test with NCI-H226 lung, 103%; in the test with NCI-H322M lung, 110%; in the test on HOP-62 NSCLC, 113%; with NCI-H460 lung it was 109%; in the test with NCI-H522 lung, 88.1%. Besides, the growth with A549/ATCC NSCLC was 104%; with 786-0 renal it was 88.9%; in the test on COLO 205 colon, 117%; in the test with DU-145 prostate it was 104%; in the test on K-562 leukemia, 93%; in the test with MALME-3M melanoma, 137%. For the same compound, the growth in the test on MDA-MB-231 breast is 100%; with RXF 393 renal, 117%; with SF-268 CNS, 105%; in the test with SF-295 CNS it was 103%; in the test on SF-539 CNS, 119%; in the test with UACC-257 melanoma, 111%.

As to `COc1ccc(Oc2nc(Nc3ccc(N4CCOCC4)cc3)ncc2NC(=O)Nc2cccc(OC)c2)cc1`, the growth in the test with NCI-H23 lung is 72.2%; in the test with NCI-H226 lung it was 42.1%; in the test with NCI-H322M lung it was 53.3%; in the test with HOP-62 NSCLC, 64.7%; in the test on NCI-H460 lung, 41.5%; with NCI-H522 lung, 23.7%. Further, the growth with A549/ATCC NSCLC was 41.7%; in the test with 786-0 renal it was 80.7%; in the test on COLO 205 colon it was 17.8%; with DU-145 prostate, 47.5%; in the test with K-562 leukemia it was 57%; with MALME-3M melanoma it was 69.7%. The growth with MDA-MB-231 breast is 28.8%; with RXF 393 renal it was 39.4%; in the test on SF-268 CNS, 74.4%; in the test on SF-295 CNS, 81.1%; in the test with SF-539 CNS, 28.3%; in the test with UACC-257 melanoma it was 91.5%.

With `COc1ccc2nc3cc(Cl)ccc3c(NC(=O)CSc3ccc(Cl)cc3)c2c1`, the growth in the test with NCI-H23 lung is -90% (active); in the test with NCI-H226 lung, -44.4% (active); with NCI-H322M lung, -90.1% (active); in the test with HOP-62 NSCLC, -99.5% (active); with NCI-H460 lung, -84.4% (active); with NCI-H522 lung, -96.5% (active). In addition, the growth in the test with A549/ATCC NSCLC is -69.4% (active); in the test with 786-0 renal, -98.2% (active); in the test with COLO 205 colon, -20.1% (active); in the test with DU-145 prostate it was -98.3% (active); with K-562 leukemia, -3.86% (active); in the test with MALME-3M melanoma it was -77.1% (active). In addition, the growth in the test with MDA-MB-231 breast is -69.3% (active); with RXF 393 renal, -99.1% (active); in the test on SF-268 CNS, -88.9% (active); in the test with SF-295 CNS, -86.2% (active); with SF-539 CNS it was -91.9% (active); in the test with UACC-257 melanoma, -90% (active).

Consider `COc1ccc(N=C2CSc3nnc(-c4cc(F)c(Cl)cc4Cl)n3N2)cc1`, for which the growth was -22.1% (active) in the test with NCI-H23 lung; 27.9% in the test with NCI-H226 lung; 6.08% (active) in the test on NCI-H322M lung; -33.7% (active) in the test on HOP-62 NSCLC; -63.2% (active) in the test on NCI-H460 lung; -27.7% (active) with NCI-H522 lung. For the same compound, the growth with A549/ATCC NSCLC was -21.1% (active); in the test with 786-0 renal, -44.5% (active); in the test on COLO 205 colon, -21.1% (active); in the test with DU-145 prostate, -48.9% (active); in the test on K-562 leukemia it was -58.4% (active); in the test on MALME-3M melanoma, -45.1% (active). Further, the growth was -4.51% (active) with MDA-MB-231 breast; -52.7% (active) with RXF 393 renal; 7.12% (active) in the test on SF-268 CNS; -16.2% (active) with SF-295 CNS; -67.3% (active) with SF-539 CNS; 38.5% with UACC-257 melanoma.

Regarding `Nc1ncnc2c1N=C(c1ccc3c(c1)OCO3)CC(c1ccc(Cl)cc1)N2` (stereo not drawn), the growth in the test with NCI-H23 lung is 81.8%; with NCI-H226 lung it was 73.3%; in the test on NCI-H322M lung, 71.2%; with HOP-62 NSCLC, 44.1%; in the test with NCI-H460 lung it was 83.3%; in the test with NCI-H522 lung it was 84.3%. Moreover, the growth in the test with A549/ATCC NSCLC was 79.6%; in the test with 786-0 renal it was 74.3%; with COLO 205 colon, 68.1%; in the test on DU-145 prostate, 92%; with K-562 leukemia it was 83.8%; in the test on MALME-3M melanoma it was 77.2%. Further, the growth with MDA-MB-231 breast is 72.3%; in the test with RXF 393 renal, 55.1%; in the test on SF-268 CNS it was 77.3%; in the test on SF-295 CNS, 93.4%; in the test with SF-539 CNS it was 80.2%; in the test on UACC-257 melanoma, 96.2%.

With `CCN1C(=O)/C(=C/N2N=C(c3ccc(Cl)cc3)CC2c2ccc(OC)cc2)SC1=S` (stereo not drawn), the growth in the test on NCI-H23 lung was 98.3%; in the test with NCI-H226 lung it was 93%; with NCI-H322M lung, 89%; in the test on HOP-62 NSCLC, 96%; in the test with NCI-H460 lung it was 99.7%; in the test with NCI-H522 lung it was 70.4%. Moreover, the growth in the test with A549/ATCC NSCLC is 74.3%; in the test with 786-0 renal it was 76.4%; in the test on COLO 205 colon, 99.7%; in the test on DU-145 prostate, 108%; with K-562 leukemia, 77.8%; in the test on MALME-3M melanoma it was 108%. Also, the growth was 87.2% in the test with MDA-MB-231 breast; 91.9% with RXF 393 renal; 95.2% in the test with SF-268 CNS; 89.6% in the test with SF-295 CNS; 88% with SF-539 CNS; 89.3% in the test on UACC-257 melanoma.
